Assay results published in the supplement of paper PMC11865577.
Counter-ions that a name gives are not always drawn.

Legend:
Test in all cases: normalised indicator fluorescence (fraction of RNA + indicator signal without compound); higher = less displacement of indicator (weaker competition)
Conditions in all cases: compound concentration: 5 uM, 30 min
hsa-mir-191 loop = test system: hsa-mir-191 loop
Outline: (§1)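 For the displacement screen, RNA and a TO-PRO-1 or TO-PRO-3 indicator were held in 20 mM phosphate pH 7.0 with 20 mM NaCl and 80 mM KCl in 96-well plates. After adding 0.25 μL of each 1 mM DMSO stock (about 5 uM final) and waiting 30 min, fluorescence was measured on an Infinite 200 PRO with excitation at 485 or 620 nm. Each value is the mean of two independent experiments, expressed as blank-subtracted indicator fluorescence relative to the no-compound RNA-plus-indicator signal.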

hsa-mir-21 loop = test system: hsa-mir-21 loop
Outline: as §1

hsa-mir-221 loop = test system: hsa-mir-221 loop
Outline: as §1

hsa-mir-374a loop = test system: hsa-mir-374a loop
Outline: as §1

hsa-mir-6850 loop = test system: hsa-mir-6850 loop
Outline: as §1

[1] = indicator: TO-PRO-1 0.1 uM, RNA concentration: 0.1 uM
[2] = indicator: TO-PRO-3 0.5 uM, RNA concentration: 0.5 uM

SMILES | normalised indicator fluorescence (hsa-mir-191 loop; [1]) | normalised indicator fluorescence (hsa-mir-191 loop; [2]) | normalised indicator fluorescence (hsa-mir-21 loop; [1]) | normalised indicator fluorescence (hsa-mir-21 loop; [2]) | normalised indicator fluorescence (hsa-mir-221 loop; [1]) | normalised indicator fluorescence (hsa-mir-221 loop; [2]) | normalised indicator fluorescence (hsa-mir-374a loop; [1]) | normalised indicator fluorescence (hsa-mir-374a loop; [2]) | normalised indicator fluorescence (hsa-mir-6850 loop; [1]) | normalised indicator fluorescence (hsa-mir-6850 loop; [2])
COc1ccc(-c2coc3cc(O)ccc3c2=O)cc1O [Calycosin] | 1.08 | 1.02 | 1 | 1.06 | 1.03 | 1.08 | 1.01 | 1.25 | 1.01 | 1.07
CC(C)c1cc(-c2n[nH]c(=O)n2-c2ccc3c(ccn3C)c2)c(O)cc1O [Ganetespib] | 1.04 | 1.03 | 1 | 1.04 | 1.03 | 1.08 | 1.07 | 1.14 | 0.915 | 1
Oc1ccc(-c2nc(-c3ccc(F)cc3)c(-c3ccncc3)[nH]2)cc1 | 1.1 | 1.04 | 0.993 | 1.03 | 1.08 | 1.13 | 1.09 | 1.2 | 0.999 | 1.04
COc1ccc(C2CC(=O)c3c(O)cc(OC4OC(COC5OC(C)C(O)C(O)C5O)C(O)C(O)C4O)cc3O2)cc1OC (stereo not given) [Methyl hesperidin] | 0.968 | 1.08 | 0.942 | 0.97 | 1.05 | 1.03 | 1.14 | 1.14 | 0.967 | 1.07
Cc1cc(NC(=O)c2cccc(NC(=O)/C=C/CN(C)C)c2)ccc1Nc1nccc(-c2cccnc2)n1 | 1.03 | 1.05 | 0.972 | 1.01 | 1.04 | 1.02 | 1.08 | 1.05 | 1.06 | 0.942
O=c1cc(-c2ccc(O)cc2)oc2cc(O)cc(O)c12 [Apigenin] | 1.03 | 1.05 | 0.934 | 1 | 1.04 | 1.03 | 1.05 | 1.22 | 0.954 | 1.06
O=C1O[C@H]([C@@H](O)CO)C(O)=C1O [L(+)-Ascorbic acid] | 1.01 | 1 | 0.953 | 1 | 1.05 | 1.11 | 1.05 | 1.12 | 1.09 | 1.06
O=C(O)CCc1ccc(O)cc1O [Hydroumbellic acid] | 1.11 | 1.05 | 0.973 | 1.06 | 0.989 | 1.16 | 1.1 | 1.13 | 1.1 | 1.04
Nc1ncnc2c1ncn2[C@@H]1O[C@H](CO)[C@@H](O)[C@@H]1O [Vidarabine] | 1.03 | 1.07 | 1.03 | 1.04 | 1.03 | 1.04 | 1.16 | 1.15 | 1 | 1.06
COc1ccc(O)cc1 [4-Methoxyphenol] | 0.962 | 1.17 | 0.99 | 1.05 | 1.08 | 1.04 | 1.19 | 1.14 | 0.977 | 1.11
Cc1c(C)c2c(c(C)c1O)CC[C@@](C)(CCC[C@H](C)CCC[C@H](C)CCCC(C)C)O2 [Vitamin E] | 1.08 | 1.06 | 0.956 | 1.01 | 1.02 | 1.07 | 1.05 | 1.06 | 0.907 | 1.03
COC(=O)C1=CC[C@@]23CC[C@@H]([C@@](C)(/C=C/C=C(\C)C(=O)O)OC2=O)[C@@]3(OC(C)=O)CC1 [Pseudolaric Acid B] | 1.02 | 0.949 | 1.02 | 0.979 | 0.969 | 0.93 | 0.998 | 1.19 | 1.03 | 1.03
NC(=O)c1ccc(N(C(N)=O)c2c(F)cccc2F)nc1-c1ccc(F)cc1F | 0.984 | 1.01 | 0.905 | 1.02 | 1.06 | 0.999 | 1.15 | 1.19 | 0.94 | 1.03
O=C(/C=C/C=C/c1ccc2c(c1)OCO2)N1CCCCC1 [Piperine] | 1.02 | 1.01 | 0.903 | 1.05 | 0.997 | 0.908 | 1.16 | 1.16 | 1.13 | 1.04
COc1nccnc1NS(=O)(=O)c1ccc(NC(=O)/C=C/c2ccc([N+](=O)[O-])s2)cc1 [Necrosulfonamide] | 1.12 | 1.02 | 0.985 | 1.08 | 1.01 | 1.08 | 1.05 | 1.18 | 0.886 | 1
CC(C)N(CCCCOCC(=O)NS(C)(=O)=O)c1cnc(-c2ccccc2)c(-c2ccccc2)n1 [Selexipag] | 1.04 | 1.01 | 1.07 | 1.07 | 1.05 | 1.12 | 1.14 | 1.11 | 1.1 | 1.09
CC1(C)C=Cc2c(ccc3c2OC[C@@H](c2ccc(O)cc2O)C3)O1 [Glabridin] | 1.07 | 1.05 | 1.05 | 1.03 | 1.04 | 1 | 1.13 | 1.2 | 0.981 | 1.01
Cc1cccc(CC(=O)N2CCc3c2ccc(-c2cn(C)c4ncnc(N)c24)c3F)n1 | 1.03 | 1.06 | 1 | 1.04 | 1.08 | 1.01 | 1.14 | 1.06 | 0.973 | 0.993
O=C1C[C@@H](c2ccc(O)cc2)Oc2cc(O)cc(O)c21 [Naringenin] | 0.927 | 1.03 | 0.942 | 1.05 | 1.07 | 0.975 | 1.17 | 1.18 | 0.978 | 1.02

SMILES | normalised indicator fluorescence (hsa-mir-191 loop; [1]) | normalised indicator fluorescence (hsa-mir-191 loop; [2]) | normalised indicator fluorescence (hsa-mir-21 loop; [1]) | normalised indicator fluorescence (hsa-mir-21 loop; [2]) | normalised indicator fluorescence (hsa-mir-221 loop; [1]) | normalised indicator fluorescence (hsa-mir-221 loop; [2]) | normalised indicator fluorescence (hsa-mir-374a loop; [1]) | normalised indicator fluorescence (hsa-mir-374a loop; [2]) | normalised indicator fluorescence (hsa-mir-6850 loop; [1]) | normalised indicator fluorescence (hsa-mir-6850 loop; [2])
COC(=O)c1ccc([C@H]2c3[nH]c4ccccc4c3C[C@H](C(=O)OC)N2C(=O)CCl)cc1 | 1.05 | 1 | 0.974 | 1.02 | 0.997 | 1.09 | 1.01 | 1.39 | 1.09 | 1.03
CC1(C)CC(=O)c2c(C(F)(F)F)nn(-c3ccc(C(N)=O)c(N[C@H]4CC[C@H](O)CC4)c3)c2C1 | 1.03 | 1.03 | 0.989 | 1.04 | 0.978 | 1.18 | 1.01 | 1.13 | 0.777 | 0.989
O=CN1CC/C(=C/c2ccc3c(c2)OCO3)C1=O | 1.04 | 1.04 | 0.922 | 1.01 | 1.03 | 0.986 | 1.1 | 1.08 | 1 | 1.03
N=C(NCCCCCCNC(=N)NC(=N)Nc1ccc(Cl)cc1)NC(=N)Nc1ccc(Cl)cc1 [Chlorhexidine hydrochloride] | 1.01 | 0.962 | 0.896 | 1 | 1.01 | 0.981 | 1.06 | 1.05 | 0.906 | 1.04
C/C1=C/CC[C@H](C)C(=O)C[C@@H](C(C)C)C(=O)C1 [Curdione] | 1.05 | 1.02 | 1.04 | 1.09 | 1.05 | 1.16 | 1.07 | 1.26 | 1.14 | 1.06
O=c1ncn2nc(Sc3ccc(F)cc3F)ccc2c1-c1c(Cl)cccc1Cl [Neflamapimod] | 1.04 | 1.05 | 0.973 | 1.04 | 1.03 | 1.22 | 1.07 | 1.3 | 0.955 | 1.02
[I-].[K+] [Potassium iodide] | 1.06 | 1.08 | 1.11 | 1.03 | 1.08 | 1.03 | 1.21 | 1.05 | 1.07 | 1.07
CCOc1cc(C(=O)N2CCC(N3CCN(C)CC3)CC2)ccc1Nc1ncc2c(n1)N(C1CCCC1)c1ccccc1C(=O)N2C | 1.09 | 1.04 | 0.946 | 1.01 | 1.03 | 1.01 | 1.07 | 1.1 | 0.938 | 1
OC[C@H]1O[C@@H](Oc2ccc(O)cc2)[C@H](O)[C@@H](O)[C@@H]1O [Arbutin] | 0.981 | 1.07 | 1.01 | 1.03 | 1.08 | 1.04 | 1.13 | 1.04 | 0.964 | 1.07
O=C(O)/C=C/c1ccc(Cn2ccnc2)cc1 [Ozagrel hydrochloride] | 0.95 | 0.992 | 1.01 | 1.02 | 1 | 0.921 | 1.07 | 1.12 | 1.02 | 1.03
Oc1ccc(OCc2ccccc2)cc1 [Monobenzone] | 0.997 | 1.15 | 0.955 | 1.11 | 1.03 | 1.17 | 1.27 | 1.27 | 0.909 | 1.06
O=C(Nc1nc2ccc(NC(=O)C34CC5CC(CC(C5)C3)C4)cc2s1)c1ccccc1 | 1 | 1.02 | 0.991 | 1.02 | 1.14 | 1.05 | 1.1 | 1.06 | 0.997 | 0.982
C[C@H]1[C@H](C)CC[C@]2(C(=O)O)CC[C@]3(C)C(=CC[C@@H]4[C@@]5(C)C[C@@H](O)[C@H](O)[C@@](C)(CO)[C@@H]5CC[C@]43C)[C@H]12 [Asiatic acid] | 0.974 | 1.01 | 0.904 | 1.07 | 1.03 | 0.961 | 1.15 | 1.06 | 0.846 | 1.03
COC1=CC(=O)c2ccccc2C1=O [2-Methoxynaphthoquinone] | 1.01 | 1.03 | 0.993 | 1.05 | 1.06 | 1.06 | 1.14 | 1.19 | 0.946 | 1.07
C[C@@H]1O[C@@H](Oc2c(-c3cc(O)c(O)c(O)c3)oc3cc(O)cc(O)c3c2=O)[C@H](O)[C@H](O)[C@H]1O [Myricetrin] | 0.952 | 1.05 | 0.962 | 1.07 | 0.97 | 1.09 | 1.07 | 1.17 | 0.944 | 1.08
NNC(=O)c1ccncc1 [Isoniazid] | 1.01 | 1.06 | 0.967 | 1.07 | 0.976 | 1.01 | 1.01 | 1.07 | 0.921 | 1.09
C[C@@H]1O[C@@H](O[C@@H]2[C@@H](O)[C@H](OCCc3ccc(O)c(O)c3)O[C@H](CO)[C@H]2OC(=O)/C=C/c2ccc(O)c(O)c2)[C@H](O)[C@H](O)[C@H]1O [Verbascoside] | 1.1 | 1.02 | 1.13 | 1.01 | 1.07 | 0.949 | 1.46 | 1.14 | 1.02 | 1.02
C[C@H](CCC(=O)NCCS(=O)(=O)O)[C@H]1CC[C@H]2[C@@H]3[C@@H](O)C[C@@H]4C[C@H](O)CC[C@]4(C)[C@H]3CC[C@]12C [Tauroursodeoxycholic Acid] | 1.03 | 1.01 | 0.892 | 1.01 | 1.02 | 1.05 | 1.06 | 1.13 | 0.975 | 1.02
Oc1ccc(OC2CCCCO2)cc1 (stereo not given) [Deoxyarbutin] | 1.11 | 1.06 | 1.03 | 1.06 | 1.03 | 1.1 | 1.03 | 1.13 | 0.979 | 1
